This passage reports AC50 and outcome results from PubChem BioAssay (EPA / NIEHS).

The nature of assay [1]: CCTE_Padilla_ZF_144hpf_TERATOSCORE: (Legacy) CCTE's 144 Hour Post-fertilization zebrafish Assay Teratoscore, Padilla Lab (AID 2283679).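 For AC50: zebrafish embryos with chorions exposed by immersion from 6-8 hpf to 5 dpf with daily renewal; teratogenicity score from eye scoring of death hatching and malformations at 144 hpf; higher score means more developmental defects relative to DMSO baseline.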 The method in brief:
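Larvae scored by eye at 144 hpf for death, hatching and malformations after a day in clean Hanks'. Before that, daily-renewed exposure at 80 uM (0.4% DMSO, 26C) from roughly 6-8 hpf through 5 dpf, 4 embryos per chemical.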

The nature of assay [2]: STM_H9_OrnithineISnorm_perc: Stemina devTOX quickPredict H9 human embryonic stem cell (hESC)-based Assay for Ornithine (ORN) Metabolite Biomarker, Normalized (AID 2283712).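 Note: ornithine released into spent medium during last day measured by mass spectrometry.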 The essentials: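 Cells: undifferentiated H9 hESC. Dosing: 72 h, media replaced every 24 h. Sample: final 24-h conditioned media, 40% acetonitrile. Read: UPLC-HRMS ornithine area vs 13C standard, % DMSO control.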

Assay [3] is described as follows: STM_H9_CystineISnorm_perc: Stemina devTOX quickPredict H9 human embryonic stem cell (hESC)-based Assay for Cystine (CYSS) Metabolite Biomarker, Normalized (AID 2283713). The essentials:
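Secreted cystine was measured by UPLC-HRMS in H9 hESC medium after 72h compound exposure with 24-hourly replenishment. Values are standard-normalized areas relative to 0.1% DMSO.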

Assay [4] can be described thus: STM_H9_OrnCyssISnorm_ratio: Stemina devTOX quickPredict H9 human embryonic stem cell (hESC)-based Assay for Ornithine (ORN):Cystine (CYSS) Ratio (AID 2283714; active = hit-call score of the fitted dose curve at least 0.9, where 1 is the maximum). The essentials: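 Undifferentiated H9 hESCs exposed 72 h, media and compound replaced every 24 h; final 24-h conditioned media deproteinized and analysed by UPLC-HRMS against C13 spike-ins. Value is the internal-standard-normalized ORN/CYSS ratio versus 0.1% DMSO.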

Assay [5] in a line: CEETOX_H295R_MTT_cell_viability: Viability Assessment in the CeeTox HT-H295R MTT Assay (AID 2283718).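 For AC50: curve fitted both ways so AC50 may mark viability loss or gain.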 The method in brief:
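Human H295R adrenal cells, prestimulated 48 h with 10 uM forskolin, were exposed 48 h to chemicals in 0.1% DMSO. Viability was measured in the same wells by MTT (0.5 mg/ml, 4 h, 37 C), absorbance 570/650 nm, as percent of controls.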

Assay [6] in a line: Tanguay_ZF_120hpf_ActivityScore_legacy: (Legacy) Oregon State University Tanguay Lab 120 Hour Post-fertilization zebrafish Assay Score for Activity (AID 2283742; active = hit-call score of the fitted dose curve at least 0.9, where 1 is the maximum;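 for AC50: dechorionated Tropical 5D wild-type zebrafish embryos held singly per well; static exposure from 6 hpf until 120 hpf at 28 °C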). The essentials:
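Dechorionated Tropical 5D embryos, one per well from 6 hpf, statically exposed to 120 hpf at 28 °C in 0.64% DMSO. Mortality and malformations scored binary by brightfield microscopy; activity score combines 18 endpoints, fitted positively versus DMSO.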

Assay [7] in a line: ArunA_CellTiter_hNC: Viability Assessment in the ArunA Biomedical's Oris Neural Crest (hNC) Cell Migration Assay (AID 2283752; active = hit-call score of the fitted dose curve at least 0.9, where 1 is the maximum). The method in brief:
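Viability of embryonic neural crest stem cells from the H9 line is scored 72 h after dosing, with DMSO as negative control and baseline. A drop in CellTiter Aqueous One signal indicates cytotoxicity.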

A short description of assay [8]: ArunA_CellTiter_hNP: Viability Assessment in the ArunA Biomedical's Oris Neural Crest (hNC) Cell Migration Assay (AID 2283753; active = hit-call score of the fitted dose curve at least 0.9, where 1 is the maximum). The method in brief:
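H9-derived hNP1 neuroprogenitors, 60,000/well on Matrigel, cultured 16 h, then 72 h chemical exposure in test medium. Cell titer via CellTiter Aqueous One; positive-direction fit vs DMSO.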

The nature of assay [9]: ArunA_Migration_hNP: ArunA Biomedical's Oris Neuroprogenitor (hNP) Cell Migration Assay (AID 2283754; active = hit-call score of the fitted dose curve at least 0.9, where 1 is the maximum). The method in brief:
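Human H9-derived hNP1 neuroprogenitors on Matrigel with LIF/bFGF, plated around seeding stoppers for 16 h at 37C; stoppers removed at start of 72 h chemical exposure. Calcein-AM staining, fluorescence 494/517 nm in detection zone; loss-of-signal vs DMSO; cytochalasin D control.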

A short description of assay [10]: ArunA_Migration_hNC: ArunA Biomedical's Oris Neural Crest (hNC) Cell Migration Assay (AID 2283755; active = hit-call score of the fitted dose curve at least 0.9, where 1 is the maximum). The essentials: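 Human H9-derived neural crest stem cells, 60,000/well on Matrigel, 16 h at 37C, then 72 h chemical exposure after seeding-stopper removal. Migration into detection zone read as calcein-AM fluorescence (ex494/em517), relative to DMSO.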
The nature of assay [11]: ArunA_NOG_NucleusCount: ArunA Biomedical's Neurite Outgrowth (NOG) Assay for Nucleus Count (AID 2283756; active = hit-call score of the fitted dose curve at least 0.9, where 1 is the maximum). The method in brief: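 Human H9-derived differentiated neurons were exposed for 48 h right after seeding. Hoechst-stained nuclei gated by size and intensity were counted by automated high-content imaging as viable neurons. Loss of signal vs DMSO.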
Assay [12] is described as follows: ArunA_NOG_NeuriteLength: ArunA Biomedical's Neurite Outgrowth (NOG) Assay for Neurite Length (AID 2283757; active = hit-call score of the fitted dose curve at least 0.9, where 1 is the maximum). The essentials: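 Differentiated human H9-derived neurons were exposed for 48 h from seeding, then stained with Hoechst and βIII-tubulin. Automated high-content imaging gave total neurite length per valid neuron, counting processes >10 um. Loss of signal was scored versus DMSO.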

Assay [13] in a line: ArunA_NOG_NeuritesPerNeuron: ArunA Biomedical's Neurite Outgrowth (NOG) Assay for Neurites Per Neuron (AID 2283758; active = hit-call score of the fitted dose curve at least 0.9, where 1 is the maximum). The essentials: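 Differentiated human H9-derived neurons exposed to chemicals for 48 h from seeding, then stained with Hoechst and βIII-tubulin/DyLight 488. Automated imaging counted neurites (processes >10 um) per valid neuron; loss of signal versus DMSO scored.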

Assay [14] is described as follows: ArunA_NOG_BranchPointsPerNeurite: ArunA Biomedical's Neurite Outgrowth (NOG) Assay for Branch Points Per Neurite (AID 2283759; active = hit-call score of the fitted dose curve at least 0.9, where 1 is the maximum). The method in brief:
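Automated image analysis traced neurites (processes >10 um) from valid cell bodies after Hoechst and βIII-tubulin staining. hNN cells from H9 embryonic stem cells, 48 h exposure. Fitted bidirectionally against DMSO.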

Assay [15] concerns Thyroperoxidase (TPO), gene 445522. Nature of the assay: CCTE_Simmons_GUA_TPO: CCTE's Guaiacol Assay for Thyroperoxidase (TPO) Inhibition, Simmons Lab (AID 2283750; active = hit-call score of the fitted dose curve at least 0.9, where 1 is the maximum). The essentials:
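Porcine thyroid microsomes (25 ug) in 200mM potassium phosphate, preincubated 30 s at 37C with compound (8 concentrations, 5 nM–87.5 uM) and 35mM guaiacol; 1mM H2O2 starts reaction. Absorbance change at 450nm over first 80 s; loss of signal versus DMSO, three replicates.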

The target of assay [16] is Luciferin 4-monooxygenase (Photinus pyralis) (UniProt P08659). In words: CCTE_Simmons_QuantiLum_inhib_2: CCTE's Firefly Luciferase Inhibition Assay, Simmons Lab (AID 2283767; active = hit-call score of the fitted dose curve at least 0.9, where 1 is the maximum;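 for AC50: potency for inhibitors that lower luciferase luminescence relative to DMSO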). The method in brief:
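Counter-screen for nonspecific enzyme inhibition: purified firefly luciferase incubated 30 min at 37C with chemicals up to 87.5 uM final, then luminescence measured after luciferin/dATP injection; activity fitted against DMSO baseline.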

Each structure is given as a SMILES string. Several values for one entry are separate records, joined by “and”; a condition that tells them apart may be missing. Equal entries are not always repeated. Records with an inconclusive call do not appear. Some structures have more than one record in an assay (separate samples or runs), and their calls can disagree. Activity calls are given as the source filed them. Rule for the calls, unless noted: active = hit-call score of the fitted dose curve at least 0.9, where 1 is the maximum; inactive = score below 0.9.

Sequence of Luciferin 4-monooxygenase (Photinus pyralis) (P08659 whole entry, looked up): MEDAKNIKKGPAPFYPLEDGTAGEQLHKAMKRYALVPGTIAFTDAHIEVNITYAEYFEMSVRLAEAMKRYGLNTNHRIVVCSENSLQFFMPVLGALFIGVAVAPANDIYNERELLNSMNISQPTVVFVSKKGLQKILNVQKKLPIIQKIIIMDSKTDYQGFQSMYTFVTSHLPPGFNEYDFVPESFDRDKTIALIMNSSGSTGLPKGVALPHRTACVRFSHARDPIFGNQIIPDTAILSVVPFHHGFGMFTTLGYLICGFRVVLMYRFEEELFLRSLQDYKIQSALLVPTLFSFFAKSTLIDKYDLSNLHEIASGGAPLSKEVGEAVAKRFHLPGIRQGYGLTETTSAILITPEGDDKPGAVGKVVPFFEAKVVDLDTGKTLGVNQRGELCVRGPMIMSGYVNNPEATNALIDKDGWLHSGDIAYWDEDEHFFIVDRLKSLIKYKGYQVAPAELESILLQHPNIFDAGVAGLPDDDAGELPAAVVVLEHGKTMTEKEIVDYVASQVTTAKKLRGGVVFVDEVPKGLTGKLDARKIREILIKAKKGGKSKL

For `CC(C)c1cccc(C(C)C)c1N1C(=O)c2ccc(O)cc2C1=O`, the AC50 (in general, the midpoint of the concentration-response curve, whichever way the signal moves) in assay [1] was 4.71 µM (active); in assay [2] it was 27.8 µM (active); in assay [3], 24 µM (active); in [4], 14.9 µM (active); in assay [5], 3.83 µM (active); in assay [6], 29.5 µM (active). Besides, the AC50 in [7] is 4.05 µM (active) and 11.8 µM (active); in [8] it was 20.7 µM (active); in [9], 7.81 µM (active) and 3.04 µM (active); in [10], 7.71 µM (active) and 2.24 µM (active); in assay [12], 13.3 µM (active); in assay [13], 5 µM (active) and 13.3 µM (active). In addition, the molecule was called inactive in [11], in assay [12] and in [14].

In the case of `COc1cccc(-c2ccc(/C=C\CN3CCCCCC3)cc2Cl)c1`, the AC50 in assay [1] is 2.73 µM (active); in assay [2], 3.59 µM (active); in [3] it was 4.11 µM (active); in [4] it was 3.97 µM (active); in assay [6] it was 41.8 µM (active). The outcome in [5] was inactive.

For the molecule `Cc1c(-c2cccnc2)c2ccccc2n1CCCCC(=O)O`, the AC50 in assay [1] was 58.5 µM (active). Besides, the molecule was classed as inactive in assay [5] and in assay [6].

Turning to `On1ccccc1=S`, the AC50 was 27.7 µM (active) in [1]; 8.49 µM (active) in assay [2]; 5.86 µM (active) in [3]; 7.94 µM (active) in [4]; 85.9 µM (active) in assay [15]; 9 µM (active) in assay [16]. Also, the call in assay [6] was inactive.

In the case of `CC[C@H](C)C(=O)O[C@H]1C[C@@H](C)C=C2C=C[C@H](C)[C@H](CC[C@@H]3C[C@@H](O)CC(=O)O3)[C@H]21`, the AC50 is 7.47 nM (active) and 5.89 nM (active) and 5.45 nM (active) in assay [1]; 13.2 µM (active) in [3]; 6.84 µM (active) in assay [4]; 1.68 µM (active) in [6]; 77.6 µM (active) in assay [16]. For the same molecule, the result in [2], in assay [5] and in assay [16] was inactive.

Consider `CC(C)CCO`, for which the molecule was called inactive in assay [1], in assay [2] and in [6]. The AC50 in [3] was 0.118 µM (active).

As to `COc1ccc2sc(C(=O)Nc3nnn[nH]3)c(OC(C)C)c2c1`, the AC50 was 34.4 µM (active) in assay [1], 1.33 µM (active) in assay [2], 1.65 µM (active) in assay [3] and 1.52 µM (active) in [4]. Further, in assay [6], the result was inactive.

Turning to `Fc1ccccc1[C@@H](F)COC1CCC(Nc2ncnc3[nH]ncc23)CC1` (some centres not stated), the AC50 is 13.8 µM (active) in assay [1] and 6.77 µM (active) in [5]. Moreover, the result in assay [2], in assay [3], in assay [4] and in assay [6] was inactive.

Take `CCCCCCCCCCCCc1ccccc1`: the outcome in [1], in assay [2], in [3] and in assay [6] was inactive.

On to `COCCOCCOCCOC`, for which the outcome in [1], in assay [2], in assay [3], in assay [4] and in [6] was inactive.

`Oc1ccc2c(c1)-c1ccccc1C2`: the AC50 in [1] is 32.9 µM (active); in assay [5], 32.8 µM (active); in [6], 46.6 µM (active). In addition, in [16], the outcome was inactive.

Take `Cc1ccc(N)cc1O`: the result in assay [1], in assay [5] and in assay [6] was inactive. Moreover, the AC50 is 3.61 µM (active) in assay [15] and 17.4 µM (active) in assay [16].

Take `Nc1nc2ncc(CNc3ccc(C(=O)N[C@@H](CCC(=O)O)C(=O)O)cc3)nc2c(=O)[nH]1`: the result in assay [1], in assay [2], in assay [3], in assay [6], in assay [15] and in [16] was inactive.

With `Nc1ccc(Nc2ccccc2)cc1`, the AC50 in [1] is 10.1 µM (active); in assay [2], 4.61 µM (active); in assay [3], 2.69 µM (active); in assay [4] it was 3.03 µM (active); in [6] it was 30.1 µM (active). The molecule was classed as inactive in assay [5] and in [16].

Turning to `CCC(C)(C)C(=O)O[C@H]1C[C@@H](C)C=C2C=C[C@H](C)[C@H](CC[C@@H]3C[C@@H](O)CC(=O)O3)[C@H]21`, the AC50 is 115 nM (active) and 2.58 nM (active) and 7.92 nM (active) in [1]; 0.000728 µM (active) in [2]; 0.403 µM (active) in assay [6]. The outcome in assay [3], in assay [5] and in assay [16] was inactive.

Consider `CC(C)CCCCCCCOC(=O)CCCCC(=O)OCCCCCCCC(C)C`, for which the molecule was called inactive in assay [1] and in assay [6].

`COc1ccc(/C=C/S(=O)(=O)NC(=O)c2ccc(C)cc2Cl)cc1`: the molecule was classed as inactive in assay [1] and in [6]. Further, in assay [5], the AC50 is 3.37 µM (active).

`CN(C)c1ccc(Cc2ccc(N(C)C)cc2)cc1`: in assay [1], the AC50 is 25.2 µM (active). The call in [5], in assay [6] and in assay [16] was inactive.

For the molecule `C=CCCCCCCCCC(=O)O`, the AC50 in assay [1] was 60.1 µM (active). Besides, the call in assay [5] and in assay [6] was inactive.

For the molecule `CCOc1cccc(-n2cc(C(=O)N3CCN(c4cc(C(=O)O)c5ccccc5c4)CC3)nc2-c2ccc(C)cc2)c1`, in [1], the AC50 is 16.6 µM (active). Further, the molecule was classed as inactive in assay [5], in [6] and in [16].

Regarding `O=C(NS(=O)(=O)/C=C/c1ccccc1)c1ccc(F)cc1Cl`, the outcome in assay [1] and in [6] was inactive. Also, the AC50 in assay [5] was 11.2 µM (active).

For `Cn1c(=O)cc(Oc2ccc(F)cc2F)c2cnc(NCC(C)(C)O)nc21`, the result in assay [1], in assay [2], in assay [3], in assay [4], in assay [5] and in [6] was inactive.

Consider `O=C(O)c1cccc(N(Cc2cccnc2)c2ccc(OC(F)F)c(OC(F)F)c2)c1`, for which the AC50 in [1] is 26.5 µM (active). The result in assay [5], in assay [6] and in assay [16] was inactive.

Consider `COC(=O)CC(=O)OC`, for which the molecule was classed as inactive in assay [1] and in assay [6].
